Measured values from PubChem BioAssay (NCI).
About 83,000 compounds went through this panel and 20% of them were active in at least one assay; those are over-represented in the sample as a whole.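 Negative percent growth values reflect cell death: -40 means 40% of the cells present at the start died, and -100 means all died.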 The source made the active and inactive calls. Rule for the calls: active = growth percent below 10; inactive = the rest.

Tested on: HOP-62 NSCLC
Experiment: NCI-60 one-dose screen, 48 h (100 = growth as untreated, 0 = no growth, -100 = all killed)
Settings: 10 µM unless noted

**Q.** With `COc1ccc2nc(-c3ccc(Cl)cc3)cc(-c3nnc(SCC(=O)Nc4ccc(/C(C)=N\O)cc4)o3)c2c1` as the molecule, how does the growth read?
**A.** 60% (inactive)

**Q.** Which growth does the source give for `C/C(=C\c1cnc(C)s1)[C@@H]1C[C@@H]2O[C@@H]2CCC[C@H](C)[C@H](O)[C@@H](C)C(=O)C(C)(C)[C@@H](O)CC(=O)O1` here?
**A.** 26.5% (inactive)

**Q.** With `O=C(/C(=C\c1c(-c2ccccc2)[nH]c2ccccc12)S(=O)(=O)c1ccccc1)c1ccccc1` as the molecule, how does the growth read?
**A.** 64.5% (inactive)

**Q.** For `O=c1[nH]c(-c2cccc(F)c2)cc2cc(F)ccc12`, which growth is on record?
**A.** 31.9% (inactive)

**Q.** Which growth does the source give for `O=C1CS/C(=N/c2nnc(-c3ccc(O)cc3)s2)N1` here?
**A.** 83.7% (inactive)

**Q.** `C[C@H](Oc1cc(-c2cnn(C3CCNCC3)c2)cnc1N)c1c(Cl)ccc(F)c1Cl` was tested. Which growth did it give?
**A.** 66.5% (inactive)

**Q.** Which growth does the source give for `COCCOCCOCc1n(Cc2ccc3ccccc3n2)c2ccccc2[n+]1Cc1ccc2ccccc2n1` here?
**A.** 20.8% (inactive)

**Q.** `CCOC(=O)c1cnn(-c2nc(-c3ccc(F)cc3)c(C#N)c(N3CCOCC3)n2)c1N` was tested. Which growth did it give?
**A.** 111% (inactive)

**Q.** With `CC(=O)c1c(OCC#N)ccc2c(C)cc(=O)oc12` as the molecule, how does the growth read?
**A.** 94.7% (inactive)

**Q.** How did the growth turn out when `CN(CCC#N)C(=O)Nc1ccccc1` was run?
**A.** 98.8% (inactive)

**Q.** Which growth does the source give for `C#Cc1ccccc1NC(=O)c1sc2nc3c(cc2c1N)CCCCC3` here?
**A.** 99.5% (inactive)

**Q.** For `COCCOC(=O)COc1ccc(OC)cc1`, which growth is on record?
**A.** 111% (inactive)

**Q.** Which growth does the source give for `C#C[C@@]1(O)[C@@H](CO)O[C@@H](n2cnc3c(-c4ccccc4)ncnc32)[C@@H]1O` here?
**A.** 110% (inactive)

**Q.** For `COc1cc(NCC(=O)Nc2cc(Nc3ccc(C)cc3)ncn2)c(Cl)c(OC)c1Cl`, which growth is on record?
**A.** 87% (inactive)

**Q.** `COc1ccc2oc(=O)cc(-c3c(C#N)c(N)n4nc(N)c(C#N)c4c3C#N)c2c1` was tested. Which growth did it give?
**A.** 90.9% (inactive)

**Q.** For `O=C1NC(SCc2ccc(F)cc2)=N/C1=C/c1cccc(OCc2ccc(Cl)cc2)c1`, which growth is on record?
**A.** 45.9% (inactive)

**Q.** How did the growth turn out when `COc1ccc(Nc2nc(SCC(C)C)nc(-c3ccc(F)cc3)c2C#N)cc1` was run?
**A.** 73.8% (inactive)

**Q.** `COC(=O)/C=C1\SC(=Nc2ccc(F)cc2)N(CCc2c[nH]c3ccccc23)C1=O` was tested. Which growth did it give?
**A.** 104% (inactive)

**Q.** `Nc1c(C(=O)Nc2ccccc2)sc2nc3c(cc12)CN(C(=O)OCc1ccccc1)CC3` was tested. Which growth did it give?
**A.** 44.4% (inactive)

**Q.** For `COc1ccc(C2=NN(c3ccc(S(N)(=O)=O)cc3)C(c3ccc(Cl)cc3)C2)c(O)c1` (centres undefined), which growth is on record?
**A.** 90.2% (inactive)

**Q.** How did the growth turn out when `COc1ccc(C(C)c2cc(OC)c(OC)c(OC)c2)cc1` (centres undefined) was run?
**A.** 35.4% (inactive)

**Q.** For `COc1ccc(-n2nc(C(=O)NCC(=O)O)nc2-c2ccccc2)cc1`, which growth is on record?
**A.** 108% (inactive)

**Q.** Which growth does the source give for `CCOC(=O)C1=C(C)n2nc(CC#N)c(C#N)c2NC1c1ccc(Cl)cc1` (centres undefined) here?
**A.** 91.5% (inactive)

**Q.** Which growth does the source give for `Nc1c(C(=O)Nc2ccccn2)sc2nc3c(cc12)CCCC3` here?
**A.** 45.3% (inactive)

**Q.** For `CCN1CCC[C@H]1c1cc(O)c2c(c1OC)C[C@H]1C[C@H]3[C@H](N)C(=O)C(C(N)=O)=C(O)[C@@]3(O)C(=O)C1=C2O`, which growth is on record?
**A.** -12% (active)

**Q.** `Cc1cc(O)cc(O)c1N=NC1=NCCS1` was tested. Which growth did it give?
**A.** 95.7% (inactive)

**Q.** For `COC(=O)c1cncc(C(=O)Nc2ccc(-n3cnc4ccccc43)cc2)c1`, which growth is on record?
**A.** 94.8% (inactive)

**Q.** Which growth does the source give for `CNc1cccc2c1C(=O)c1cccc(N)c1C2=O` here?
**A.** 89.3% (inactive)

**Q.** Which growth does the source give for `O=S(=O)(Nc1nccs1)c1ccc(Nc2nc(-c3ccncc3)cs2)cc1` here?
**A.** 93.8% (inactive)

**Q.** Which growth does the source give for `CN1C(=O)c2cc(Cl)nc3c(NC(=O)c4cccc(Cl)c4)c(Cl)c(NC(=O)c4cccc(Cl)c4)c1c23` here?
**A.** 17.4% (inactive)

**Q.** Which growth does the source give for `O=C(O)COc1ccc2c(=O)c3sc4c(=O)c5ccccc5c(=O)c4c3c(=O)c2c1` here?
**A.** -81.1% (active)

**Q.** How did the growth turn out when `O=C(Nc1nc(-c2ccccc2)cs1)c1cc(-c2ccc(Br)cc2)nc2ccccc12` was run?
**A.** 57.1% (inactive)

**Q.** How did the growth turn out when `Cc1cc(Nc2nc(SCc3ccc(C(=O)Nc4ccc(F)cc4N)cc3)nn3cccc23)n[nH]1` was run?
**A.** 23.4% (inactive)

**Q.** How did the growth turn out when `O=C1NCc2ccc3c(-c4cccc(Cl)c4)c[nH]c3c21` was run?
**A.** 22.7% (inactive)

**Q.** With `O=C(CN1N=C(c2ccc(F)cc2)CCC1=O)Nc1nccs1` as the molecule, how does the growth read?
**A.** 98.9% (inactive)

**Q.** For `O=C1Nc2ccc(Cl)cc2/C1=N/c1nc(-c2ccc(F)cc2)cs1`, which growth is on record?
**A.** 54.1% (inactive)

**Q.** With `OCCNc1nc(NCCO)nc(Nc2ccc(C3=NN(c4cc(Cl)cc(Cl)c4)C(c4ccc(Cl)cc4)C3)cc2)n1` (centres undefined) as the molecule, how does the growth read?
**A.** 15.9% (inactive)

Tested on: NCI-H460 lung
Experiment: as above
Settings: 10 µM unless noted

**Q.** With `COc1ccc2nc(-c3ccc(Cl)cc3)cc(-c3nnc(SCC(=O)Nc4ccc(/C(C)=N\O)cc4)o3)c2c1` as the molecule, how does the growth read?
**A.** -31.2% (active)

**Q.** `C/C(=C\c1cnc(C)s1)[C@@H]1C[C@@H]2O[C@@H]2CCC[C@H](C)[C@H](O)[C@@H](C)C(=O)C(C)(C)[C@@H](O)CC(=O)O1` was tested. Which growth did it give?
**A.** 14.9% (inactive)

**Q.** `O=C(/C(=C\c1c(-c2ccccc2)[nH]c2ccccc12)S(=O)(=O)c1ccccc1)c1ccccc1` was tested. Which growth did it give?
**A.** 37.8% (inactive)

**Q.** With `O=c1[nH]c(-c2cccc(F)c2)cc2cc(F)ccc12` as the molecule, how does the growth read?
**A.** 13.9% (inactive)

**Q.** With `O=C1CS/C(=N/c2nnc(-c3ccc(O)cc3)s2)N1` as the molecule, how does the growth read?
**A.** 107% (inactive)

**Q.** Which growth does the source give for `C[C@H](Oc1cc(-c2cnn(C3CCNCC3)c2)cnc1N)c1c(Cl)ccc(F)c1Cl` here?
**A.** 57.9% (inactive)

**Q.** `COCCOCCOCc1n(Cc2ccc3ccccc3n2)c2ccccc2[n+]1Cc1ccc2ccccc2n1` was tested. Which growth did it give?
**A.** 16.5% (inactive)

**Q.** `CCOC(=O)c1cnn(-c2nc(-c3ccc(F)cc3)c(C#N)c(N3CCOCC3)n2)c1N` was tested. Which growth did it give?
**A.** 100% (inactive)

**Q.** How did the growth turn out when `CC(=O)c1c(OCC#N)ccc2c(C)cc(=O)oc12` was run?
**A.** 103% (inactive)

**Q.** `CN(CCC#N)C(=O)Nc1ccccc1` was tested. Which growth did it give?
**A.** 112% (inactive)

**Q.** How did the growth turn out when `C#Cc1ccccc1NC(=O)c1sc2nc3c(cc2c1N)CCCCC3` was run?
**A.** 104% (inactive)

**Q.** Which growth does the source give for `COCCOC(=O)COc1ccc(OC)cc1` here?
**A.** 108% (inactive)

**Q.** For `C#C[C@@]1(O)[C@@H](CO)O[C@@H](n2cnc3c(-c4ccccc4)ncnc32)[C@@H]1O`, which growth is on record?
**A.** 112% (inactive)

**Q.** Which growth does the source give for `COc1cc(NCC(=O)Nc2cc(Nc3ccc(C)cc3)ncn2)c(Cl)c(OC)c1Cl` here?
**A.** 101% (inactive)

**Q.** How did the growth turn out when `COc1ccc2oc(=O)cc(-c3c(C#N)c(N)n4nc(N)c(C#N)c4c3C#N)c2c1` was run?
**A.** 101% (inactive)

**Q.** For `O=C1NC(SCc2ccc(F)cc2)=N/C1=C/c1cccc(OCc2ccc(Cl)cc2)c1`, which growth is on record?
**A.** 11.8% (inactive)

**Q.** How did the growth turn out when `COc1ccc(Nc2nc(SCC(C)C)nc(-c3ccc(F)cc3)c2C#N)cc1` was run?
**A.** 52.4% (inactive)

**Q.** Which growth does the source give for `COC(=O)/C=C1\SC(=Nc2ccc(F)cc2)N(CCc2c[nH]c3ccccc23)C1=O` here?
**A.** 104% (inactive)

**Q.** For `Nc1c(C(=O)Nc2ccccc2)sc2nc3c(cc12)CN(C(=O)OCc1ccccc1)CC3`, which growth is on record?
**A.** 34% (inactive)

**Q.** For `COc1ccc(C2=NN(c3ccc(S(N)(=O)=O)cc3)C(c3ccc(Cl)cc3)C2)c(O)c1` (centres undefined), which growth is on record?
**A.** 45% (inactive)

**Q.** `COc1ccc(C(C)c2cc(OC)c(OC)c(OC)c2)cc1` (centres undefined) was tested. Which growth did it give?
**A.** 4.97% (active)

**Q.** With `COc1ccc(-n2nc(C(=O)NCC(=O)O)nc2-c2ccccc2)cc1` as the molecule, how does the growth read?
**A.** 116% (inactive)

**Q.** `CCOC(=O)C1=C(C)n2nc(CC#N)c(C#N)c2NC1c1ccc(Cl)cc1` (centres undefined) was tested. Which growth did it give?
**A.** 105% (inactive)

**Q.** For `Nc1c(C(=O)Nc2ccccn2)sc2nc3c(cc12)CCCC3`, which growth is on record?
**A.** 25.3% (inactive)

**Q.** Which growth does the source give for `CCN1CCC[C@H]1c1cc(O)c2c(c1OC)C[C@H]1C[C@H]3[C@H](N)C(=O)C(C(N)=O)=C(O)[C@@]3(O)C(=O)C1=C2O` here?
**A.** 2.84% (active)

**Q.** `Cc1cc(O)cc(O)c1N=NC1=NCCS1` was tested. Which growth did it give?
**A.** 115% (inactive)

**Q.** For `COC(=O)c1cncc(C(=O)Nc2ccc(-n3cnc4ccccc43)cc2)c1`, which growth is on record?
**A.** 96.9% (inactive)

**Q.** With `CNc1cccc2c1C(=O)c1cccc(N)c1C2=O` as the molecule, how does the growth read?
**A.** 52.4% (inactive)

**Q.** How did the growth turn out when `O=S(=O)(Nc1nccs1)c1ccc(Nc2nc(-c3ccncc3)cs2)cc1` was run?
**A.** 99.3% (inactive)

**Q.** How did the growth turn out when `CN1C(=O)c2cc(Cl)nc3c(NC(=O)c4cccc(Cl)c4)c(Cl)c(NC(=O)c4cccc(Cl)c4)c1c23` was run?
**A.** 2.82% (active)

**Q.** With `O=C(O)COc1ccc2c(=O)c3sc4c(=O)c5ccccc5c(=O)c4c3c(=O)c2c1` as the molecule, how does the growth read?
**A.** -63.2% (active)

**Q.** `O=C(Nc1nc(-c2ccccc2)cs1)c1cc(-c2ccc(Br)cc2)nc2ccccc12` was tested. Which growth did it give?
**A.** 31.3% (inactive)

**Q.** How did the growth turn out when `Cc1cc(Nc2nc(SCc3ccc(C(=O)Nc4ccc(F)cc4N)cc3)nn3cccc23)n[nH]1` was run?
**A.** 9.98% (active)

**Q.** How did the growth turn out when `O=C1NCc2ccc3c(-c4cccc(Cl)c4)c[nH]c3c21` was run?
**A.** 12.9% (inactive)

**Q.** For `O=C(CN1N=C(c2ccc(F)cc2)CCC1=O)Nc1nccs1`, which growth is on record?
**A.** 97.7% (inactive)

**Q.** How did the growth turn out when `O=C1Nc2ccc(Cl)cc2/C1=N/c1nc(-c2ccc(F)cc2)cs1` was run?
**A.** 34.1% (inactive)

**Q.** How did the growth turn out when `OCCNc1nc(NCCO)nc(Nc2ccc(C3=NN(c4cc(Cl)cc(Cl)c4)C(c4ccc(Cl)cc4)C3)cc2)n1` (centres undefined) was run?
**A.** -22.7% (active)
